Assay results: the supplement of paper PMC6089552
Among all 3,200 compounds or so, about 300 (9.4%) showed activity. The sample as a whole holds a higher share of actives than the screen did.

System: A673/TR/shEF
Assay: cell viability (LOESS-normalised, relative to median of negative controls) (log2 ratio); higher = more viable cells (less compound effect), active = hit call of the paper (over 3 MAD below the median)
Settings: treatment time: 72 h
Summary of the method: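 A673/TR/shEF Ewing sarcoma cells (1,500 per well, 384-well plates) were grown with or without doxycycline to induce EWS-FLI1 shRNA knockdown, starting 24 h before compounds. Library compounds at two or more concentrations, with DMSO controls, were added for three days. Cell viability was read by CellTiter-Glo luminescence on an Envision reader, then LOESS-corrected per plate, divided by the median of negative controls and log2-transformed. Hits were wells at least three median absolute deviations from the median of all screened wells.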

[1] = 0.25 µM, library screen: screen2, EWS-FLI1 expression: high (no doxycycline)
[2] = 0.25 µM, library screen: screen2, EWS-FLI1 expression: low (doxycycline-induced shRNA knockdown)
[3] = 2.5 µM, library screen: screen2, EWS-FLI1 expression: high (no doxycycline)
[4] = 2.5 µM, library screen: screen2, EWS-FLI1 expression: low (doxycycline-induced shRNA knockdown)
[5] = 0.25 µM, library screen: screen1, EWS-FLI1 expression: high (no doxycycline)
[6] = 0.25 µM, library screen: screen1, EWS-FLI1 expression: low (doxycycline-induced shRNA knockdown)
[7] = 2.5 µM, library screen: screen1, EWS-FLI1 expression: high (no doxycycline)
[8] = 2.5 µM, library screen: screen1, EWS-FLI1 expression: low (doxycycline-induced shRNA knockdown)
[9] = 0.103 µM, library screen: screen3, EWS-FLI1 expression: high (no doxycycline)
[10] = 0.103 µM, library screen: screen3, EWS-FLI1 expression: low (doxycycline-induced shRNA knockdown)
[11] = 0.308 µM, library screen: screen3, EWS-FLI1 expression: high (no doxycycline)
[12] = 0.308 µM, library screen: screen3, EWS-FLI1 expression: low (doxycycline-induced shRNA knockdown)
[13] = 0.926 µM, library screen: screen3, EWS-FLI1 expression: high (no doxycycline)
[14] = 0.926 µM, library screen: screen3, EWS-FLI1 expression: low (doxycycline-induced shRNA knockdown)
[15] = 2.8 µM, library screen: screen3, EWS-FLI1 expression: high (no doxycycline)
[16] = 2.8 µM, library screen: screen3, EWS-FLI1 expression: low (doxycycline-induced shRNA knockdown)
[17] = 8.3 µM, library screen: screen3, EWS-FLI1 expression: high (no doxycycline)
[18] = 8.3 µM, library screen: screen3, EWS-FLI1 expression: low (doxycycline-induced shRNA knockdown)
[19] = 25 µM, library screen: screen3, EWS-FLI1 expression: high (no doxycycline)
[20] = 25 µM, library screen: screen3, EWS-FLI1 expression: low (doxycycline-induced shRNA knockdown)

Measured: cell viability (log2)

CN1C(=O)CCC1c1cccnc1 (stereo not given)
inactive: [1] 0.264 | [2] 0.181 | [3] 0.161 | [4] 0.0586

CN[C@H](Cc1ccccc1)C(=O)N1CCC[C@H]1C(=O)N[C@@H](Cc1c[nH]c2ccccc12)C(=O)C(F)(F)C(F)(F)F
inactive: [1] 0.168 | [2] 0.0679 | [3] 0.0864 | [4] 0.0322

C[C@H](CCC(=O)O)[C@H]1CC[C@H]2[C@@H]3C[C@H](O)C4C[C@H](O)CC[C@]4(C)[C@H]3CC[C@]12C (stereo not given in full)
inactive: [5] 0.0369 | [6] -0.0168 | [7] 0.0626 | [8] -0.0216

CO[C@H]1C[C@@H]2CC[C@@H](C)[C@@](O)(O2)C(=O)C(=O)N2CCCC[C@H]2C(=O)O[C@H]([C@H](C)C[C@@H]2CC[C@@H](OCCO)[C@H](OC)C2)CC(=O)[C@H](C)/C=C(\C)[C@@H](O)[C@@H](OC)C(=O)[C@H](C)C[C@H](C)/C=C/C=C/C=C/1C
active: [9] -0.823 | [10] -0.667 | [11] -0.931 | [12] -0.779 | [13] -0.921 | [14] -0.761 | [15] -0.899 | [16] -0.779 | [17] -1.09 | [18] -0.731 | [19] -0.943 | [20] -0.733

CO[C@H]1C[C@@H]2CC[C@@H](C)[C@@](O)(O2)C(=O)C(=O)N2CCCC[C@H]2C(=O)O[C@H]([C@H](C)C[C@@H]2CC[C@@H](O)[C@H](OC)C2)CC(=O)[C@H](C)/C=C(\C)[C@@H](O)[C@@H](OC)C(=O)[C@H](C)C[C@H](C)/C=C/C=C/C=C/1C
active: [9] -0.737 | [10] -0.644 | [11] -0.758 | [12] -0.612 | [13] -0.692 | [14] -0.65 | [15] -0.692 | [16] -0.756 | [17] -0.726 | [18] -0.651 | [19] -0.719 | [20] -0.63

CO[C@H]1CC2CC[C@@H](C)[C@@](O)(O2)C(=O)C(=O)N2CCCC[C@H]2C(=O)O[C@H]([C@H](C)C[C@@H]2CC[C@@H](OP(C)(C)=O)[C@H](OC)C2)CC(=O)[C@H](C)/C=C(\C)[C@@H](O)[C@@H](OC)C(=O)[C@H](C)C[C@H](C)/C=C/C=C/C=C/1C
active: [9] -0.93 | [10] -0.714 | [11] -0.852 | [12] -0.724 | [13] -0.888 | [14] -0.755 | [15] -0.837 | [16] -0.688 | [17] -0.983 | [18] -0.734 | [19] -1.05 | [20] -0.738

CO[C@H]1C[C@@H]2CC[C@@H](C)[C@@](O)(O2)C(=O)C(=O)N2CCCC[C@H]2C(=O)O[C@H]([C@H](C)C[C@@H]2CC[C@@H](OC(=O)C(C)(CO)CO)[C@H](OC)C2)CC(=O)[C@H](C)/C=C(\C)[C@@H](O)[C@@H](OC)C(=O)[C@H](C)C[C@H](C)/C=C/C=C/C=C/1C
active: [9] -0.862 | [10] -0.712 | [11] -0.972 | [12] -0.713 | [13] -0.859 | [14] -0.683 | [15] -0.839 | [16] -0.886 | [17] -0.828 | [18] -0.678 | [19] -0.905 | [20] -0.717

O=C(O)CSc1nnc(COc2ccccc2)n1-c1ccc(Cl)cc1
inactive: [5] 0.0719 | [6] -0.0199 | [7] 0.0305 | [8] 0.0659

CC1(C)C=CC(=O)[C@@]2(C)C1CC(=O)[C@]1(C)C2CC[C@@]2(C)[C@H](c3ccoc3)OC(=O)C3OC321 (stereo not given in full)
inactive: [5] 0.0164 | [6] 0.0615 | [7] 0.135 | [8] 0.0703

C=C(O)CCC/C=C\C[C@@H]1[C@@H](/C=C/[C@H](O)C2Cc3ccccc3C2)[C@@H](F)C[C@@H]1O
inactive: [1] 0.175 | [2] 0.154 | [3] 0.111 | [4] 0.184

Cc1ccc2c(c1)C(N1CCN(C)CC1)=Nc1cccnc1N2
inactive: [1] 0.144 | [2] 0.13 | [3] 0.0813 | [4] 0.0355

CC1(C)C=Cc2cc3ccc(=O)oc3cc2O1
inactive: [5] 0.0334 | [6] 0.0455 | [7] 0.0429 | [8] 0.132

Cc1ccc(C(=O)NCc2ccc3c(c2)OCO3)cc1
inactive: [5] 0.0742 | [6] -0.0061 | [7] 0.0676 | [8] 0.0498

COc1ccccc1/C=C1\SC(=S)N(C2CCS(=O)(=O)C2)C1=O (stereo not given)
inactive: [5] 0.0633 | [6] 0.0907 | [7] 0.0733 | [8] 0.0539

COc1ccc(OC)c(CN2CCN(Cc3cccnc3)CC2)c1
inactive: [5] 0.114 | [6] 0.038 | [7] 0.0976 | [8] -0.0472

N/C(=N/c1nc2ccccc2o1)NC(=O)Nc1ccccc1
inactive: [5] 0.05 | [6] 0.11 | [7] 0.0784 | [8] 0.171

NCC1COc2ccccc2O1 (stereo not given)
inactive: [5] 0.104 | [6] -0.0116 | [7] 0.0686 | [8] 0.0513

COc1cccc(C=CC(=O)O)c1C(C)C
inactive: [5] 0.0613 | [6] 0.0863 | [7] 0.0736 | [8] 0.0985

CCC(=O)OC1[C@@H]2CC3=C4CC(=O)O[C@@H](c5ccoc5)[C@]4(C)CCC3[C@@](C)(C2=O)[C@@H](CC(=O)OC)C1(C)C (stereo not given in full)
inactive: [5] 0.0873 | [6] -0.00184 | [7] 0.0649 | [8] 0.122

NCCC(=O)N[C@@H](Cc1cnc[nH]1)C(=O)O
inactive: [5] 0.026 | [6] 0.0201 | [7] 0.0679 | [8] 0.084

CC(C)c1c(C(=O)Nc2ccccc2)c(-c2ccccc2)c(-c2ccc(F)cc2)n1CC[C@@H](O)C[C@@H](O)CC(=O)O
inactive: [5] 0.091 | [6] 0.0242 | [7] 0.147 | [8] -0.0132

CC(C)n1c(/C=C/C(O)CC(O)CC(=O)O)c(-c2ccc(F)cc2)c2ccccc21 (stereo not given)
active: [17] -0.668 | [18] -0.538 | [19] -2.7 | [20] -1.87
inactive: [9] 0.107 | [10] 0.0332 | [11] 0.201 | [12] 0.108 | [13] 0.169 | [14] 0.0801 | [15] 0.0218 | [16] -0.0661

O=C(O)C[C@H](O)C[C@H](O)/C=C/c1c(C2CC2)nc2ccccc2c1-c1ccc(F)cc1
active: [13] -0.533 | [14] -0.345 | [15] -1.53 | [16] -0.986 | [17] -2.09 | [18] -1.25 | [19] -3.51 | [20] -3.56
inactive: [9] 0.0626 | [10] -0.0656 | [11] -0.114 | [12] -0.0155

O=C1O[C@H]([C@@H](O)CO)C([O-])=C1[O-].[Ca+2]
inactive: [5] 0.0808 | [6] 0.0736 | [7] 0.131 | [8] 0.127

CC1=C(C(=O)Nc2ccccc2Cl)C(c2ccccc2Cl)NC(=S)N1 (stereo not given)
inactive: [5] 0.0969 | [6] 0.0233 | [7] 0.106 | [8] 0.0823

CCc1c(C)c(C#N)c2nc3ccccc3n2c1-n1ccnc1C
inactive: [5] 0.109 | [6] 0.0379 | [7] 0.104 | [8] 0.136

CC(=O)Oc1ccc2c(c1)CC[C@@H]1[C@@H]2CC[C@]2(C)[C@@H](O)CC[C@@H]12
inactive: [5] 0.103 | [6] -0.00729 | [7] 0.0771 | [8] 0.0723

COc1c(O)cc(O)c2c(=O)c(-c3ccc(O)cc3)coc12
inactive: [5] 0.0728 | [6] 0.0747 | [7] 0.145 | [8] 0.165

COc1c/c(=C2\C=c3ccccc3=N2)[nH]/c1=C\c1[nH]c(C)cc1C
inactive: [9] -0.00852 | [10] -0.0389
active: [11] -0.218 | [12] -0.107 | [13] -0.709 | [14] -0.236 | [15] -2.64 | [16] -1.14 | [17] -3.15 | [18] -1.55 | [19] -4.31 | [20] -2.5

COc1nc(N/N=C/c2ccccc2F)nc(N2CCCCC2)n1
inactive: [5] 0.0265 | [6] 0.00454 | [7] 0.104 | [8] -0.0151

NC(Cc1ccc(F)cc1)C(=O)O (stereo not given)
inactive: 0.025 µM, library screen: screen2, EWS-FLI1 expression: high (no doxycycline) 0.118 | 0.025 µM, library screen: screen2, EWS-FLI1 expression: low (doxycycline-induced shRNA knockdown) 0.0851 | [5] 0.119 | [6] 0.172 | [1] 0.158 | [2] 0.0689 | [7] 0.144 | [8] 0.0179 | [3] 0.2 | [4] 0.0773 | 25 µM, library screen: screen2, EWS-FLI1 expression: high (no doxycycline) 0.0209 | 25 µM, library screen: screen2, EWS-FLI1 expression: low (doxycycline-induced shRNA knockdown) 0.0999

CSCCC(NC=O)C(=O)NC(C)C(=O)O (stereo not given)
inactive: [5] 0.11 | [6] 0.0779 | [7] 0.177 | [8] 0.154

O=C1c2ccc(O)c(O)c2C(=O)c2c(O)ccc(O)c21
inactive: [5] 0.0226 | [6] 0.0878 | [7] 0.117 | [8] -0.00838

O=C1c2c(O)ccc(O)c2C(=O)c2c(NCCNCCO)ccc(NCCNCCO)c21
active: [9] -0.962 | [10] -0.246 | [5] -1.93 | [6] -0.576 | [1] -2.25 | [2] -0.221 | [11] -1.25 | [12] -0.351 | [13] -1.51 | [14] -0.325 | [7] -4.22 | [8] -3.67 | [3] -2.87 | [4] -0.985 | [15] -2.02 | [16] -0.758 | [17] -3.96 | [18] -3.09 | [19] -4.26 | [20] -4.25

O=C1c2cccc(O)c2C(=O)c2c(O)cccc21
inactive: [5] 0.127 | [6] 0.109 | [7] 0.149 | [8] 0.271
